Laboratory results taken from PubChem BioAssay AID1159606 (Sanford-Burnham Center for Chemical Genomics, 2016).
Screen size: about 360,000 compounds; about 7,300 (2%) were called active. The sample as a whole holds a higher share of actives than the screen did. Unmarked numbers belong to inactive results. Cut-off read from the data, not from the text of the source: active = inhibition above about 50%; inactive = the rest.

assay: blockers of TWEAK-induced Fn14 reporter activity – luciferase reporter cells, uHTS, primary screen (AID 1159606); details: TWEAK-stimulated Fn14 reporter cells, luciferase luminescence, 8 h; at 10 µM; active compounds read high

Structure (SMILES)	inhibition
CC(=O)c1c(C)n([O-])c2ccccc2[n+]1=O	-13.5%
Cc1ccc(S(=O)(=O)Nc2nc3ccccc3nc2N2CCc3ccccc3C2)cc1	86.8% (active)
COC(=O)CC1=NN(c2ccccc2)C(=O)C1	-14.8%
O=C(Nc1ccc(Cl)cn1)c1ccc2c(c1)OCCO2	66.8% (active)
COc1ccc(-c2cc3nc(NCCOc4ccccc4)ccn3n2)cc1	5.16%
COCCN(C(=O)C(C)C)c1nnc(-c2ccc(C(C)(C)C)cc2)s1	-18%
CCOC(=O)C1CCCN(C(=O)COc2ccc(N(C)S(=O)(=O)c3ccc(C)cc3)cc2)C1 (stereo not drawn)	9.89%
O=c1c2sccc2nc(SCc2cc(=O)n3ccccc3n2)n1-c1ccc(Br)cc1	-8.13%
O=C1c2ccccc2C(=O)N1CCC#Cc1ccc2cc(C3(O)CCCCC3)oc(=O)c2c1	71.2% (active)
CSc1ncnc2c1ncn2CCCNCC1CCCCC1	-1.18%
CN(C)CCCOc1ccc(-c2ccc3nccn3c2)cn1	-18.9%
N#Cc1ccccc1NC(=O)c1ccc2c(c1)OCO2	-17.5%
CCc1cccc(C)c1N(C(=O)Cn1c(CO)nc2ccccc21)C(C)COC (stereo not drawn)	-17.5%
O=C(Nc1cccc(S(=O)(=O)N2CCCC2)c1)c1cncc(Br)c1	13.2%
Cc1ccc(NC(=O)COC(=O)CN2CCSC2=O)cc1F	1.95%
CN(CC(=O)Nc1ccc(Cl)c(C(F)(F)F)c1)C(=O)CCC(=O)c1ccccc1	7.71%
O=C(CSc1nc2ccccc2c(=O)n1Cc1ccc(F)cc1)NCC1CCCO1 (stereo not drawn)	-1.57%
CCCCNc1c(-c2ccc(OC)c(Sc3ccc(OC)cc3)c2)nc2ccc(Cl)cn12	5.14%
Cc1cc(C(=O)COc2ccccc2Cl)c(C)n1C1CC1	-10.6%
CCCCNC(=O)OCCSCCS(=O)(=O)c1ccc(Cl)cc1	-5.78%
CCCn1c(N)c(C(=O)CSc2nc3ccccc3c(=O)n2-c2ccc(OC)cc2)c(=O)[nH]c1=O	2.25%
O=C(Nc1ccc2c(c1)OCCO2)c1ccc(Cl)c(S(=O)(=O)N2CCCCC2)c1	56.7% (active)
Cc1ccsc1C(=O)OCC(=O)NCCc1ccccc1	-22.4%
C=CCN1CCN(C(=O)CCCc2ccccc2)CC1	86.5% (active)

Structure (SMILES)	inhibition
COc1ccccc1NC(=O)Nc1nnc(Cc2ccc(F)cc2)s1	-26.6%
O=C(Nc1nccs1)C1CCN(S(=O)(=O)c2ccc(Cl)c(C(F)(F)F)c2)CC1	73.5% (active)
CCOC(=O)[C@H]1[C@H]2COc3ccc(C)cc3[C@@H]2N2C(=O)CN(Cc3ccc(F)cc3)C(=O)[C@@]12C	-5.2%
COc1cc2c(=O)n(C)c3ccccc3c2cc1OC	-37.3%
CCCCCCN1C[C@H](O)[C@@H](n2cc(C3CC3)nn2)C[C@@H]1c1ccc(Cl)cc1	-1.73%
CN(c1ccc2nc3ccccc3c(=O)n2n1)C1CCCCC1	105% (active)
CCN(CCn1cccn1)C(=O)CC1C(=O)NCCN1Cc1cccc(OC)c1OC (stereo not drawn)	68.3% (active)
O=C(CCCC(=O)N(CC(=O)NC1CCCC1)Cc1ccccc1Cl)Nc1ccccn1	5.53%
O=C(CCl)Nc1ccc(Sc2ccc(NC(=O)CCl)cc2)cc1	-24.1%
CCn1c(Cc2ccc(OC)cc2)nnc1SCC(=O)Nc1ccc(N2CCOCC2)cc1	4.78%
CCCCn1c(N)c(N(Cc2ccccc2OC)C(=O)COc2cc(C)ccc2Cl)c(=O)[nH]c1=O	-6.52%
CCOCCCNC(=O)C(NC(=O)CNC(=O)c1ccccc1)c1ccc(OC)cc1 (stereo not drawn)	-12.7%
COc1ccc(C2(C)NC(=O)N(CC(=O)c3ccc4c(c3)OCO4)C2=O)cc1 (stereo not drawn)	-0.46%
COCCNc1nc(Nc2ccccc2Cl)c2sc(-c3ccccc3)cc2n1	-18.2%
O=C(CCCl)Nc1ccc(S(=O)(=O)NCc2ccco2)cc1	13%
COc1ccc(N2C(=O)C(O)C2c2ccc(C)cc2)cc1 (stereo not drawn)	6.39%
COc1ccc(S(=O)(=O)N2CCCCC2)cc1C(=O)NC1CCS(=O)(=O)C1 (stereo not drawn)	4.36%
Cc1nn(-c2ccccc2)c(=O)c2noc(C)c12	2.03%
Cc1nn(-c2ccccc2)c(C)c1NC(=O)COc1ccc(Cl)cc1Cl	86.4% (active)
COc1cccc(CN(C)CC2CCCN(CCc3ccc(Cl)cc3)C2)c1OC (stereo not drawn)	-2.09%
O=[N+]([O-])c1ccc(F)cc1Oc1nc(-c2cccnc2)nc2ccccc12	55.1% (active)
O=C(COC(=O)c1cc(=O)[nH]c2ccccc12)Nc1nc(-c2cccc(Br)c2)cs1	75.8% (active)
O=C1c2ccccc2C(c2nc3ccccc3[nH]2)N1c1ccccc1 (stereo not drawn)	20.9%
COc1cc(/C=C/C(=O)OCC(=O)Nc2cccc(Oc3ccccc3)c2)ccc1O	14.2%

Structure (SMILES)	inhibition
Cc1ccc(S(=O)(=O)C(C#N)c2nc3ccccc3nc2N2CCCC2)cc1C (stereo not drawn)	12.6%
O=C(Nc1ccccn1)C1CCN(S(=O)(=O)c2ccc3c(c2)OCCO3)CC1	-16%
NC(=O)c1nnsc1-c1ccc(-c2snnc2C(N)=O)cc1	16.3%
Cc1c(Cl)c([N+](=O)[O-])nn1CC(=O)NCCCN1CCOCC1	55.9% (active)
Nc1ccccc1/C=N\N=C/c1ccccc1N	-29.4%
O=C1CSC(=S)N1c1ccc(O)cc1	75.1% (active)
COc1cccc(CC2(CO)CCCN(CC3=Cc4cc(OC)ccc4OC3)C2)c1 (stereo not drawn)	37.8%
O=C(O)C(=Cc1ccc([N+](=O)[O-])cc1)CCc1ccccc1	-10.9%
CCN(CCCNC(=O)c1ccc2c(c1)NC(=O)CN2C)c1cccc(C)c1	82.5% (active)
CCN1CCN(c2sc(S(C)(=O)=O)nc2S(=O)(=O)c2ccc(Cl)cc2)CC1	31.6%
C/C(=N/NC(=O)c1ccncc1)c1ccc2c(c1)OCO2	11.5%
S=C(Nc1ccccc1)Nc1ccc2ccccc2c1	0.33%
CCCSC(=S)NC1CCS(=O)(=O)C1 (stereo not drawn)	78.9% (active)
COC(=O)CSc1ncnc2c1cnn2-c1ccc(C)cc1C	-11.2%
O=C(Cn1cnc2ccccc2c1=O)NCC1COc2ccccc2O1 (stereo not drawn)	9.26%
CSc1ncccc1C(=O)Nc1nc2ccc(F)cc2s1	76.2% (active)
Cc1ccc(F)cc1S(=O)(=O)Nc1cccc(C(=O)N2CCCC(C(N)=O)C2)c1 (stereo not drawn)	-7.05%
Cc1cc(=O)oc(C)c1C(=O)Nc1cnc2ccccc2c1	1.75%
Cc1csc(NC(=O)CSc2nc(=O)cc(N)n2-c2ccc(F)cc2)n1	27.6%
OCC1(CO)CC2(C1)CC(CO)(CO)C2	15.3%
COc1ccccc1NS(=O)(=O)c1ccc(C(=O)N2CCN(c3ccccc3O)CC2)cc1	9.79%
CC1(C(=O)NS(=O)(=O)c2ccccc2)CCN1C(=O)C1CCCCC1 (stereo not drawn)	-10.4%
COc1cccc(CNc2nc(NCc3ccccc3OC)nc3ccsc23)c1	63.1% (active)
CCOC(=O)c1c(-c2ccccc2)oc2cc(Br)c(O)c(C=O)c12	97.5% (active)

Structure (SMILES)	inhibition
O=C1NC(O)CCN1C1CC(O)C(CO)O1 (stereo not drawn)	2.05%
O=C(OCC(=O)N1CCN(C(=O)c2ccco2)CC1)c1cccc(O)c1	-18.9%
O=C(C1CCN(S(=O)(=O)c2ccc(Br)s2)CC1)N1CCN(c2ccccc2)CC1	35.1%
NC(=O)[C@H]1CC2(CC(c3cccc(NC(=O)[C@H]4CCC(=O)N4)c3)=NO2)CN1C(=O)c1ccccc1C(=O)c1ccccc1 (stereo partly drawn)	-12.2%
CC(C)CC(=O)N1CCN(Cc2ccccc2Br)CC1	-11.1%
O=C(NCc1ccccn1)[C@@H]1CCCN1C(=O)[C@@H]1CCCN1C(=O)c1ccccc1	7.41%
Cc1ccc(OCC(=O)N2CCN(S(=O)(=O)c3ccc(Cl)s3)CC2)cc1C	10.7%
CC(C)(C)C1CCC(=O)N2CCC[C@]2(c2ccccc2)C1 (stereo partly drawn)	-2.82%
CN(C)NC(=O)c1csnc1-c1c(Cl)cccc1Cl	4.17%
COc1cccc(NC(=O)c2ccc3c(SCC(=O)O)c4c(nc3c2)CCCC4)c1	-6.4%
O=C(Nc1ccc(Cl)cn1)c1cnn2cccnc12	5.94%
O=C(COC(=O)c1ccc(NS(=O)(=O)c2cccs2)cc1O)Nc1ccc(F)cc1	1.2%
Cn1cc(C2OC(=O)c3ccccc32)c2ccccc21 (stereo not drawn)	38.7%
CCOC(=O)C(=O)C1C(=O)Nc2ccccc21 (stereo not drawn)	6.46%
Cc1ccc(NC2CCCN(C(=O)CCC3(C)CC3)C2)cc1C (stereo not drawn)	-13.8%
CC(=O)Cn1cnc2c(cnn2-c2ccccc2)c1=O	4.23%
COc1cccc(N2CCN(C(=O)Nc3ccc4c(c3)NC(=O)CO4)CC2)c1	8.92%
O=C(CCc1ccc(S(=O)(=O)NC2CCCCC2)cc1)NCc1ccccc1	1.8%
CC1(C)OC(=O)C2=C(C[C@@H](C3CC3)O[C@H]2CCc2cccc(Cl)c2)O1	-0.44%
CCOC(=O)[C@H]1Nc2ccc(Cl)cc2[C@@H]2[C@H]1C1CC(c3ccccc31)N2C(=O)OCc1ccccc1 (stereo partly drawn)	-23.5%
CC(C)Cn1c(SCC(=O)Nc2ccc(Cl)cc2F)nc(O)cc1=O	0.05%
